Bioassay records (PubChem)
Rows were chosen to be rich in hits. Some 3.1% of all compounds tested hit in one or more screens of this group.
Nrf2 activator: activates Nrf2 signaling | AID 624171 | 410,000 compounds, 0.31% hits | AREc32 ARE-luciferase reporter (MCF7-derived line), luminescence, 24 h | Potency, µM (series often up to 46.1 µM), without a hit: at the top dose activation, actives largely listed as activators; also: potency is read from the fitted curve at half-maximal effect; % of control where 0% means no effect; nearly all actives have a fitted effect of over 65% in size
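Quantitative high-throughput format: AREc32 reporter cells, 1000 per well, received compound by pin transfer and were incubated 24 hr at 37 deg C, 5% CO2, before Steady-Glo luminescence detection.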
IL2 activator: activates IL-2 in a cell-based reporter assay; AID 652025; 360,000 compounds, 0.065% hits; activation, % (series mostly up to about 46 µM); IL-2 activation reporter assay, cell-based qHTS; stimulated with anti-CD3/CD4/CD28 beads; in transgenic mouse T cells; in the data active = activation above about 50%; inconclusive = mostly about 30% to 49%; also: 0% is about no effect
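Unstimulated transgenic mouse T cells preincubated 60 min with compound, then stimulated with anti-CD3/anti-CD4-coated beads plus anti-CD28 for 18 h at 37 degrees C. IL-2 response read as EGFP and DsRed fluorescence by plate cytometry.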
BRCA1 expr act: BRCA1 expression activation; MCF7-BRCA1-FFLuc reporter, luminescence, 48 h; response scale: scaled: vehicle 0%, 10 µM genistein 100%; Potency, µM (top dose mostly 46.1 µM), for inactives: top-dose activation, hits mostly activators; 380,000 compounds, 1.1% hits; AID 624202; also: potency is read from the fitted curve at half-maximal effect; nearly all actives have a fitted effect of over 80% in size
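48 h compound treatment of MCF7-BRCA1-FFLuc cells (phenol-red free MEM, 37 °C), then 15 min with luciferase substrate and luminescence imaging.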
ELG1 repair inh: inhibitors of ELG1-dependent DNA repair in HEK293T cells; 330,000 compounds, 2.3% hits; Potency, µM (doses to about 46.1 µM), for inactives: at the top dose activity change, negative = inhibition, hits mostly inhibitors; HEK293T ELG1-luciferase reporter, luminescence, 16 h; DNA damage induced by 5-fluorouridine; also: potency is read from the fitted curve at half-maximal effect; % is scaled to controls: 0 for no effect and ±100 for the full control effect; nearly all actives have a fitted effect of over 55% in size
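In this reporter screen, reduction of luminescence relative to DMSO vehicle indicated activity. Compounds and 5-fluorouridine were added together to 2,000 cells per well, incubated for 16 hr at 37 °C, then developed with ONE-Glo.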
ELG1 FLuc counter: luciferase inhibition in cell-free luciferin readout for ELG1 hits. 350 compounds, 3% hits. cell-free firefly luciferase luminescence counter-screen, ViewLux. shares compounds with ELG1 repair inh. Potency, µM (doses to about 46.1 µM), without a hit: at the top dose activity change, negative = inhibition, usual class: inhibitors; also: potency is read from the fitted curve at half-maximal effect; % is scaled to controls: 0 for no effect and ±100 for the full control effect
ELG1 Luc conf: inhibits ELG1-dependent DNA repair in HEK293T cells, confirmed | AID 624248 | Potency, µM (doses to about 46.1 µM), without a hit: at the highest dose activity change, negative = inhibition, actives largely listed as inhibitors | shares compounds with ELG1 repair inh | HEK293T ELG1-luciferase levels, luminescence; cells co-treated with 5-fluorouridine | 670 compounds, 68% hits; also: potency is read from the fitted curve at half-maximal effect; % is scaled to controls: 0 for no effect and ±100 for the full control effect; nearly all actives have a fitted effect of over 55% in size
Target sequence (Q96QE3 whole entry, looked up): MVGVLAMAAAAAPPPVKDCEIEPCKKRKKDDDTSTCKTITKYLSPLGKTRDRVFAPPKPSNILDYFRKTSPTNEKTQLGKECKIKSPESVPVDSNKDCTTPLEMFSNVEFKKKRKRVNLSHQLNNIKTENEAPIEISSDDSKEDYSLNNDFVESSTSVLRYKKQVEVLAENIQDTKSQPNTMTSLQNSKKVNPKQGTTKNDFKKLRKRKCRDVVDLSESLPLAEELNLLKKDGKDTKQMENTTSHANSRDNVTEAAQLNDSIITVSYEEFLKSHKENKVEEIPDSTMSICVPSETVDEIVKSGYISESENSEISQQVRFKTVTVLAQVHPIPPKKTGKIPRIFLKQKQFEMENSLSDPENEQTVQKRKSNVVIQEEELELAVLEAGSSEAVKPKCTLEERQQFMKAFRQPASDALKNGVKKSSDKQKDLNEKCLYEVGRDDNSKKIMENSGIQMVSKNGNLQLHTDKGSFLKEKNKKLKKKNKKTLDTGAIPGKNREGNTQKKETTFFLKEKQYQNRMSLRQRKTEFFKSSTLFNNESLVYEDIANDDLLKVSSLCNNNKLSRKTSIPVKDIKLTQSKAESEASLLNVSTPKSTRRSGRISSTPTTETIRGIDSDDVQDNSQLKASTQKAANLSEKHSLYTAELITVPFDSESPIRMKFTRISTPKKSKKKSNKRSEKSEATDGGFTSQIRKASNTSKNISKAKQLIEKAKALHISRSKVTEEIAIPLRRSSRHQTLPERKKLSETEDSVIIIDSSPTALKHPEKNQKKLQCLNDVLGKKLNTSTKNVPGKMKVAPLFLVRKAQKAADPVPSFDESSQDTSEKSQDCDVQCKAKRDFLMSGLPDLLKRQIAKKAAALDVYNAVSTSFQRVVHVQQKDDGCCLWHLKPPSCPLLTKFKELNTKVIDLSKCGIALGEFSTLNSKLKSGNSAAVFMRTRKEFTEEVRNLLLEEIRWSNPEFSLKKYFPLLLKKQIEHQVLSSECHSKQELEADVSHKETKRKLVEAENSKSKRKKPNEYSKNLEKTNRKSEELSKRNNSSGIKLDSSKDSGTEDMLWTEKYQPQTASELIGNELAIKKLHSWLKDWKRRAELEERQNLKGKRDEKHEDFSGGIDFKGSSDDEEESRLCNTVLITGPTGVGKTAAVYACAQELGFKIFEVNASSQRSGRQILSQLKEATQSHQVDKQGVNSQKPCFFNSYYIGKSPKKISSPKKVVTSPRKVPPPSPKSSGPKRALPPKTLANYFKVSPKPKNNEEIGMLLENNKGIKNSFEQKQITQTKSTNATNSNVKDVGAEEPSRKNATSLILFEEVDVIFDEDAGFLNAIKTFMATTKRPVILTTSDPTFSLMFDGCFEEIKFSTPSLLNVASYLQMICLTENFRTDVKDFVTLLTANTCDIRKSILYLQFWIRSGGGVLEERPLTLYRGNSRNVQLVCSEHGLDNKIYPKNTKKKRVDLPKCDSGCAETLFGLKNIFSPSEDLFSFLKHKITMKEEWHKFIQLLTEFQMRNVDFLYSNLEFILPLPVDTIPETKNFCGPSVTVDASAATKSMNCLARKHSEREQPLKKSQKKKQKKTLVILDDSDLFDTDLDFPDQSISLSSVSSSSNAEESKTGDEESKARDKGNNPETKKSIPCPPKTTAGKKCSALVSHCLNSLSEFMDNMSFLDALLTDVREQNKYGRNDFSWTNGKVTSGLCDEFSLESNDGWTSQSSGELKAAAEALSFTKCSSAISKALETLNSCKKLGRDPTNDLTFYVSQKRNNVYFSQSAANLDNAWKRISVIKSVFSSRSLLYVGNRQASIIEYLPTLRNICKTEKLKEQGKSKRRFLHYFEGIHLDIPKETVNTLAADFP
ELG1-Luc MMS: MMS-stimulated human ELG1 repair inhibition, confirmed. shares compounds with ELG1 repair inh. HEK293T luciferase-tagged ELG1 level, MMS stimulated. Potency, µM (highest dose often 46.1 µM), for the others: at the top dose activity change, negative = inhibition, most hits filed as inhibitors. 670 compounds, 53% hits; also: potency is read from the fitted curve at half-maximal effect; % is scaled to controls: 0 for no effect and ±100 for the full control effect; nearly all actives have a fitted effect of over 60% in size
ELG1 5-FU: confirmation of ELG1 repair inhibitors: viability with 5FU; shares compounds with ELG1 repair inh; cell viability with 5-FU, ELG1-dependent repair; Potency, µM (top dose mostly 46.1 µM), for inactives: at the top dose activity change, negative = viability loss, actives largely listed as cytotoxic; 670 tested, under 10 active; AID 624250;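 also: ELG1-luc HEK293T cells cotreated with 5-fluorouridine at 10 µM final; potency is read from the fitted curve at half-maximal effect; viability measured 16 h after compound addition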
ELG1 MMS cell: confirmation of ELG1 repair inhibitors: viability with MMS; 670 compounds, 33% hits; Potency, µM (highest dose often 46.1 µM), for inactives: at the top dose activity change, negative = viability loss, usual class: cytotoxic; Cell viability with MMS, ELG1-dependent DNA repair; shares compounds with ELG1 repair inh;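 also: ELG1-luc HEK293T cells co-treated with 10 µM MMS; potency is read from the fitted curve at half-maximal effect; viability read 16 h after compound addition; % is scaled to controls: 0 for no effect and ±100 for the full control effect; nearly all actives have a fitted effect of over 60% in size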
ELG1 unstim viab: unstimulated viability counter-screen for ELG1 repair hits | shares compounds with ELG1 repair inh | cell viability counter-screen, unstimulated, luminescence | Potency, µM (top dose mostly 45.9 µM), for inactives: at the highest dose activity change, negative = loss of viability, most hits filed as cytotoxic | 900 compounds, 8% hits | AID 624252;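 also: potency is read from the fitted curve at half-maximal effect; compound exposure lasted 16 hours before reading; % is scaled to controls: 0 for no effect and ±100 for the full control effect; nearly all actives have a fitted effect of over 55% in size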
FLuc biochem: inhibits purified firefly luciferase, counter-screen for ELG1 hits; shares compounds with ELG1 repair inh; purified firefly luciferase, luminescence counter-screen; Potency, µM (doses to about 57.5 µM), without a hit: at the highest dose activity, negative = inhibition, hits mostly inhibitors; 350 compounds, 10% hits; AID 624253; also: potency is read from the fitted curve at half-maximal effect; % is scaled to controls: 0 for no effect and ±100 for the full control effect
The depositor's hits bear a star; ! = not confirmed by another sample. Unless noted, calls follow the shape of the dose curve; as a rule, active = well fitted curve in the direction sought with a large enough effect; inconclusive = small, poorly fitted or top-dose-only effect, or another doubt; inactive = no such curve, though single readings can be large; an effect the other way counts as inactive or inconclusive.

Results for CCN(CC(=O)Nc1ccccc1C(F)(F)F)C(=O)c1ccc(NC(=O)c2cccs2)cc1 ?
Nrf2 activator: 0%; IL2 activator: 0; BRCA1 expr act: 25%

How did Cc1ccc(-c2csc(=Nc3cccnc3)n2CCCn2ccnc2)cc1C do in these assays?
Nrf2 activator: 0%; IL2 activator: -1; BRCA1 expr act: -42%; ELG1 repair inh: 2.9µM*; ELG1 FLuc counter: inconclusive; ELG1 Luc conf: 4µM*; ELG1-Luc MMS: 6.3µM*; ELG1 5-FU: -3%; ELG1 MMS cell: 10µM*; ELG1 unstim viab: 22µM*; FLuc biochem: 1%

How did Cc1cccc(N(CC(=O)N(C)Cc2ccccc2)S(=O)(=O)c2ccccc2)c1C do in these assays?
Nrf2 activator: 3%; BRCA1 expr act: -30%

What do the screens show for `CN1CCN(c2nc(-c3ccc(Cl)cc3)nc3ccccc23)CC1`?
Nrf2 activator: 0%; IL2 activator: -3; BRCA1 expr act: -23%; ELG1 repair inh: -12%

Results for O=C(N/N=C/c1ccc([N+](=O)[O-])s1)c1ccccc1 ?
Nrf2 activator: -2%; IL2 activator: -1; BRCA1 expr act: -86%; ELG1 repair inh: inconclusive

How did O=C(Nc1ccc(F)cc1)N(Cc1cccs1)Cc1cc2cc3c(cc2[nH]c1=O)OCO3 do in these assays?
Nrf2 activator: 1%; IL2 activator: 0; BRCA1 expr act: -80%; ELG1 repair inh: 18µM*; ELG1 FLuc counter: inconclusive; ELG1 Luc conf: 8.9µM*; ELG1-Luc MMS: 28µM*; ELG1 5-FU: -6%; ELG1 MMS cell: inconclusive; ELG1 unstim viab: inconclusive; FLuc biochem: -15%

What do the screens show for `CC(C)(C)OC(=O)NCCCC[C@H](NC(=O)c1[nH]cnc1C(=O)Nc1ccc(CNC(=O)OC(C)(C)C)cc1)C(=O)OC(C)(C)C`?
Nrf2 activator: 0%; IL2 activator: 0; BRCA1 expr act: -9%; ELG1 repair inh: inconclusive

Results for CC(=O)Nc1ccc(NC(=O)c2ccc(COc3ccccc3)cc2)cc1 ?
Nrf2 activator: 0%; IL2 activator: 1; BRCA1 expr act: 39%; ELG1 repair inh: 6%

Results for COC(=O)c1cc2c([nH]c1=O)CC(c1ccccc1)CC2=O (centres undefined) ?
BRCA1 expr act: -4%

Results for CCCNc1nc2c(c(=O)n(C)c(=O)n2C)n1Cc1cccc(C)c1 ?
Nrf2 activator: 2%; IL2 activator: -1; BRCA1 expr act: -53%; ELG1 repair inh: 1.3µM*; ELG1 Luc conf: inconclusive; ELG1-Luc MMS: 6.3µM*; ELG1 5-FU: 3%; ELG1 MMS cell: 7.9µM*; ELG1 unstim viab: -18%

Results for Cc1onc(-c2ccccc2Cl)c1C(=O)OCC(=O)Nc1ccc2c(c1)OCO2 ?
Nrf2 activator: 3%; IL2 activator: -3; BRCA1 expr act: -35%; ELG1 repair inh: -5%

What do the screens show for `CC(=O)N1CCCc2cc(S(=O)(=O)N(C)CC(=O)Nc3ccc(F)c(Cl)c3)ccc21`?
Nrf2 activator: 0%

How did Cc1ccc(-c2c[n+](CC(=O)c3cccs3)c3n2CCC3)cc1 do in these assays?
Nrf2 activator: 0%; IL2 activator: 0; BRCA1 expr act: -30%; ELG1 repair inh: inconclusive

What do the screens show for `O=C(COc1ccccc1F)Nc1ccc(-c2nc3ccccc3s2)cc1`?
Nrf2 activator: 6%; ELG1 FLuc counter: 69%; ELG1 unstim viab: -16%; FLuc biochem: inconclusive

Results for CCCOC(=O)c1ccc(OCC(O)Cn2c(C)nc3ccccc32)cc1 (centres undefined) ?
Nrf2 activator: 0%; IL2 activator: -4; BRCA1 expr act: -2%; ELG1 repair inh: 1.5µM*; ELG1 Luc conf: inconclusive; ELG1-Luc MMS: 1.8µM*; ELG1 5-FU: -4%; ELG1 MMS cell: 2µM*; ELG1 unstim viab: inconclusive

What do the screens show for `CCOC(=O)c1sc(N(Cc2ccccc2)C(=O)COC(=O)c2ccc(O)cc2)nc1C`?
Nrf2 activator: 0%; IL2 activator: -1; BRCA1 expr act: 28%; ELG1 repair inh: 1.3µM*; ELG1 Luc conf: 2µM*; ELG1-Luc MMS: 0.71µM*; ELG1 5-FU: -15%; ELG1 MMS cell: 0.79µM*; ELG1 unstim viab: inconclusive

How did Cc1ccccc1NC(=O)CSc1nc2ccccc2o1 do in these assays?
Nrf2 activator: 1%; IL2 activator: -2; BRCA1 expr act: 13µM*; ELG1 repair inh: inconclusive; ELG1 FLuc counter: 64%; ELG1 unstim viab: inconclusive; FLuc biochem: -6%

How did Cc1ccc(C(=O)Cn2ncsc2=N)cc1 do in these assays?
Nrf2 activator: 3%; IL2 activator: 0; BRCA1 expr act: 91%; ELG1 repair inh: inconclusive

Results for COCC(C)OC(=O)c1c(N)n(CC(C)C)c2nc3ccccc3nc12 (centres undefined) ?
Nrf2 activator: 2%; IL2 activator: 1; BRCA1 expr act: -38%; ELG1 repair inh: 3.7µM*; ELG1 Luc conf: 5µM*; ELG1-Luc MMS: -20%; ELG1 5-FU: inconclusive; ELG1 MMS cell: 0%; ELG1 unstim viab: -1%

How did N#C/C(=C\c1ccc(Cl)c([N+](=O)[O-])c1)c1ccccn1 do in these assays?
Nrf2 activator: 21%; IL2 activator: 0; BRCA1 expr act: -96%; ELG1 repair inh: inconclusive

Results for Cc1[nH]c(-c2ccc(F)cc2)cc1C(=O)N1CCN(c2ccccc2)CC1 ?
Nrf2 activator: 3%; IL2 activator: -1; BRCA1 expr act: -22%; ELG1 repair inh: inconclusive
